Here are results for 30 compounds from the GenesisPotency data set.

Among all 290,000 compounds or so, about 3,000 (1%) were called active. No stated cut-off is given here; in the data, active means inhibition mostly above about 36% (no sharp cut-off); inactive means mostly below about 34%. This excerpt belongs to a sample that is enriched for actives.

The assay concerns the target T1, Nucleotide-binding oligomerization domain-containing protein 1, Homo sapiens (UniProt Q9Y239).
T1 sequence (whole entry): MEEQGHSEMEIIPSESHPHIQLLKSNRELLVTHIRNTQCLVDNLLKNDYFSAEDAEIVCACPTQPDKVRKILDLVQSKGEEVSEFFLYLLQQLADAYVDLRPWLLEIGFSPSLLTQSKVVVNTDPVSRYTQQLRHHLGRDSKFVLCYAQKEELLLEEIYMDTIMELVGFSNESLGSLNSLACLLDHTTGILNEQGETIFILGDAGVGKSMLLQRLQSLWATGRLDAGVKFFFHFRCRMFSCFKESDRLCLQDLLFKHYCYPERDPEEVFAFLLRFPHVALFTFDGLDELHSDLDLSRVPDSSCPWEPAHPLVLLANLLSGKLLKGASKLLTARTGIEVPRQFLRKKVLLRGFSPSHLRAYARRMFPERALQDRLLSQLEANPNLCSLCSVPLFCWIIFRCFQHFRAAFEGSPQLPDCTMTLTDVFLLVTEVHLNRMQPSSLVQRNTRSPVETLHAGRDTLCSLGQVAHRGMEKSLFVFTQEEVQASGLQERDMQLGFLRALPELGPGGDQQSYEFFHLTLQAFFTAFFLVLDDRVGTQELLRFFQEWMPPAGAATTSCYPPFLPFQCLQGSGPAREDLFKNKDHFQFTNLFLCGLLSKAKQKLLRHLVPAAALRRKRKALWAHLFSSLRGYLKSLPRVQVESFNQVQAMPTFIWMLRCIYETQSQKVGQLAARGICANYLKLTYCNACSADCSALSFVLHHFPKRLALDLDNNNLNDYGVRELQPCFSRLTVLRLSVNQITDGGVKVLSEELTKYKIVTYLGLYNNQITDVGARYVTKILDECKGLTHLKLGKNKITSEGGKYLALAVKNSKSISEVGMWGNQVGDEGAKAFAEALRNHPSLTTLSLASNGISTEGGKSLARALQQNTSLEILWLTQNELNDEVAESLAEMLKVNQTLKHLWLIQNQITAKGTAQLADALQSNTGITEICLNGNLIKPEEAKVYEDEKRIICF
Nature of the assay: NOD1 signaling inhibitors, primary screen, cell-based, luminescence, uHTS (AID 1578).
In the case of `O=C(/C(=C\c1ccccc1)c1nc2ccccc2[nH]1)c1ccc(Cl)cc1`, the compound was called active.

For the compound `O=[N+]([O-])c1ccc(N/N=C/c2sc(N3CCOCC3)nc2-c2ccccc2)c(S(=O)(=O)Nc2ccccc2Cl)c1`, the compound was classed as active.

With `O=C(CCl)c1cc2c3c(c1)CC(=O)N3CCC2`, the outcome was active.

`CCOC(=O)COc1ccc2ccccc2c1/C=C/[N+](=O)[O-]`: the compound was called active.

Take `CCOc1ccccc1CNC(=O)Cn1nc(C)c2c(C)n(-c3ccc(C)cc3)nc2c1=O`: the outcome was active.

`Cc1ccc(C)c(OCC(=O)Nc2nc3ccc([N+](=O)[O-])cc3s2)c1C`: the call was active.

Regarding `O=C(Nc1nc(-c2ccccc2)cs1)c1ccccc1NS(=O)(=O)c1ccc(F)cc1`, the compound was called active.

Regarding `COc1ccc(-n2nnnc2S(=O)(=O)CC(=O)N2CCCCC2)cc1`, the call was active.

For the compound `COc1ccc(N(C(=O)CCl)C(C(=O)NC2CCCCC2)c2cccnc2)cc1` (stereo not given), the result was active.

As to `O=C(c1cc(COc2cccc3cnccc23)on1)N1CCCC(CCCO)C1` (stereo not given), the result was active.

As to `COc1ccc(C)cc1NC(=O)CSc1ccc(-c2ccccn2)nn1`, the call was active.

Take `COc1ccc(NS(=O)(=O)c2cccc(NC(=O)c3ccc(Cl)nc3)c2)cc1`: the outcome was active.

Regarding `O=C(N/N=C/c1ccccn1)c1cc(-c2ccccc2)nc2ccccc12`, the compound was called active.

Take `O=c1c2cc(Cl)ccc2nc(-c2ccc(Cl)c(Cl)c2)n1O`: the call was active.

For the compound `C/C(=N\NC(=O)COc1ccccc1-c1ccccc1)c1ccccn1`, the result was active.

With `COc1ccc(OC)c(CCNC(=O)C(C)n2nc(C)c3c(C)n(-c4ccc(C)cc4)nc3c2=O)c1` (stereo not given), the result was active.

`Cc1oc2c(F)c(F)c(F)c(F)c2c1S(=O)(=O)Nc1cccc(C(F)(F)F)c1`: the outcome was active.

On to `C/C(=N\NC(=O)c1cc(-c2cccs2)nc2ccccc12)c1ccccn1`, for which the call was active.

Consider `O=C(Nc1cccc(S(=O)(=O)N2CCCCC2)c1)c1ccccc1NS(=O)(=O)c1ccc(F)cc1`, for which the outcome was active.

For the compound `CC(=O)Cn1ncc(Br)c(Br)c1=O`, the result was active.

Regarding `O=C(Nc1ccc(N2CCN(c3ncccc3C(F)(F)F)CC2)nc1)c1cccs1`, the result was active.

`O=c1c(C(c2ccccc2)c2c(O)sc3ccccc3c2=O)c(O)sc2ccccc12`: the compound was classed as active.

Consider `CCc1nnc(NC(=O)c2ccc(Cl)c(S(=O)(=O)N3CCc4ccccc43)c2)s1`, for which the compound was classed as active.

Consider `O=c1c2c(nc3c(-c4ccc(Cl)cc4)c[nH]n13)CCCC2`, for which the result was active.

Turning to `Cc1cccc(C(=O)NNC2=C(C(=O)C(F)(F)F)CCC2)c1O`, the result was active.

For `Cc1ccc(C)c(N2CCN(C(=O)CCS(=O)(=O)c3ccc4c(c3)NC(=O)C(C)S4)CC2)c1` (stereo not given), the compound was called active.

For the compound `CCOc1ccc(S(=O)(=O)Nc2cnc3ccccc3c2)cc1`, the call was active.

For `CCN(CC)S(=O)(=O)c1ccc(C(=O)Nc2ccc(Cc3ccncc3)cc2)cc1`, the result was active.

Consider `O=C(CCl)N(Cc1ccccc1)c1ccccc1`, for which the compound was called active.

With `COc1cccc(NC(=O)Nc2nc(-c3ccc(OC)c(OC)c3)cs2)c1`, the compound was called active.
